Test results: PubChem BioAssay (EPA / NIEHS)
Values joined by “and” are separate entries in the source; they are usually repeats but may differ in a detail not shown here. Identical values can stand only once. Records with an inconclusive call do not appear. Some compounds were tested as several samples or in several runs, with calls that do not always agree. Active and inactive are the calls of the source. Rule for the calls, unless noted: active = hit-call score of the fitted dose curve at least 0.9, where 1 is the maximum; inactive = score below 0.9.

Tests used:
[1] = target: Glucocorticoid receptor (Homo sapiens) (UniProt P04150); assay: ATG_GR_TRANS: Attagene TRANS-FACTORIAL HepG2 Assay for human Glucocorticoid Receptor (GR) (AID 2282978; active = hit-call score of the fitted dose curve at least 0.9, where 1 is the maximum;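 note: activators score as hits since higher reporter transcript over DMSO is fitted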); conditions: HepG2 Attagene TRANS GR reporter, mRNA transcription
Chain of Glucocorticoid receptor (Homo sapiens) (P04150 whole entry, looked up, the tested form may be a part): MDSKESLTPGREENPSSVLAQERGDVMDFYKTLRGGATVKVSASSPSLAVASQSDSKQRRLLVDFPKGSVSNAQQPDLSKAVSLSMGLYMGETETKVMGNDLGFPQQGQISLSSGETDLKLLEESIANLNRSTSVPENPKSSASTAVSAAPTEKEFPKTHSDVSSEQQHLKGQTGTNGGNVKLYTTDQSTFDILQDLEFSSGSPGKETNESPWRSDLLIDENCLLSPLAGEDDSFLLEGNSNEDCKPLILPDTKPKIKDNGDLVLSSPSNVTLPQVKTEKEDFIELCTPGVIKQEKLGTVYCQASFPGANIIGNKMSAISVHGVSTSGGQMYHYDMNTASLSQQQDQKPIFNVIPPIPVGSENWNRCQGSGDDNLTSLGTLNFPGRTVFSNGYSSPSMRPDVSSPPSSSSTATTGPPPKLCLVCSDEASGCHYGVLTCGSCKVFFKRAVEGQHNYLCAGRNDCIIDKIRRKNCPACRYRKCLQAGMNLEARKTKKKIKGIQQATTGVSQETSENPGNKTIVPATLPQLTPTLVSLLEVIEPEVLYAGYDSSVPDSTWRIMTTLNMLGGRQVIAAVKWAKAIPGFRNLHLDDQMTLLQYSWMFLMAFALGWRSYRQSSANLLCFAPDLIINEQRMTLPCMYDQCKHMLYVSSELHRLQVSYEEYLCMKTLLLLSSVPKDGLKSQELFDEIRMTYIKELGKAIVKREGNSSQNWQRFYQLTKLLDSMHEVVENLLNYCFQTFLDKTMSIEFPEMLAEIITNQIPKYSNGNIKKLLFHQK
How it was run: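 Exogenous NR-GAL4 fusion activity was assessed through induced GAL4-UAS reporter transcripts in transfected human HepG2 cells, quantified after 24 h by RT-PCR and fluorescent capillary electrophoresis with DMSO as baseline.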

[2] = target: Bile acid receptor (Homo sapiens) (UniProt Q96RI1); assay: ATG_FXR_TRANS: Attagene TRANS-FACTORIAL HepG2 Assay for Farnesoid X Receptor (FXR) (AID 2282979; active = hit-call score of the fitted dose curve at least 0.9, where 1 is the maximum;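 note: hits raise reporter mRNA above DMSO so AC50 marks FXR activation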); conditions: HepG2 Attagene TRANS FXR-GAL4 reporter transcription
Chain of Bile acid receptor (Homo sapiens) (Q96RI1 whole entry, looked up, the tested form may be a part): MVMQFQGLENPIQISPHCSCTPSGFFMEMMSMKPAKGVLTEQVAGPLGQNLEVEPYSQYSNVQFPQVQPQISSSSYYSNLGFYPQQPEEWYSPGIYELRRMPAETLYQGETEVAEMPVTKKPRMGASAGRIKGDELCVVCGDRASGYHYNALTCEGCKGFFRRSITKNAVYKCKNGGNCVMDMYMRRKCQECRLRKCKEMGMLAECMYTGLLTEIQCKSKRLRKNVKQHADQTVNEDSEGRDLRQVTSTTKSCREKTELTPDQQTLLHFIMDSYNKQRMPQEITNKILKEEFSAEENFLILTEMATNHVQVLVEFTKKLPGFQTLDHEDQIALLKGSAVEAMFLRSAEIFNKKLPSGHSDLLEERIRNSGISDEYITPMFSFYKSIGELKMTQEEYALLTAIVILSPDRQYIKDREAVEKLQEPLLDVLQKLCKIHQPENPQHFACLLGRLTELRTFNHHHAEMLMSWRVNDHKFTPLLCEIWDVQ
How it was run: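 Reporter transcripts from transfected HepG2 cells were measured 24 h after dosing, using RT-PCR with capillary electrophoresis of 6-FAM-labelled fragments. The read-out reflects activity of exogenous FXR-Gal4 chimera on GAL4-UAS units, with induction relative to DMSO.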

[3] = target: Oxysterols receptor LXR-beta (Homo sapiens) (UniProt P55055); assay: ATG_LXRb_TRANS: Attagene TRANS-FACTORIAL HepG2 Assay for human Liver X Receptor beta (LXRb) (AID 2282981; active = hit-call score of the fitted dose curve at least 0.9, where 1 is the maximum); conditions: HepG2 Attagene TRANS GAL4-LXRb reporter, mRNA
Chain of Oxysterols receptor LXR-beta (Homo sapiens) (P55055 whole entry, looked up, the tested form may be a part): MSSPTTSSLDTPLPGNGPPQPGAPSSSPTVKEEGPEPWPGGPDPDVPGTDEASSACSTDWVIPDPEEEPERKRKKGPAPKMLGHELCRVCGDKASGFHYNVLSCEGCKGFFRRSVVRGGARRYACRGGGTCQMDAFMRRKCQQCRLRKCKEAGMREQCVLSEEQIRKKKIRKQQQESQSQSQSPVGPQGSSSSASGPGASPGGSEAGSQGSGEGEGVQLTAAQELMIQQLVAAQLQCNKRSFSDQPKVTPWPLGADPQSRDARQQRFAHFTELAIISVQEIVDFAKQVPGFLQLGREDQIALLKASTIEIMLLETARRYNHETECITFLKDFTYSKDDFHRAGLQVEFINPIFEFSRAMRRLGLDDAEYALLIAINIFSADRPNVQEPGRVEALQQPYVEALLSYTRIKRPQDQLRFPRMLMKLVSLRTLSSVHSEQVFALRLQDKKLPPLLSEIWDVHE
How it was run: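 After 24 h of chemical treatment, transfected HepG2 cells yield total RNA; reporter cDNA is PCR-amplified, FAM-labelled, HpaI-cut and run on capillary electrophoresis. Signal reflects chimeric LXRb-Gal4 activity on GAL4-UAS reporters.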

[4] = ATG_M_06_TRANS: Attagene TRANS-FACTORIAL HepG2 Assay for M06 Transcription Factor (Internal Marker) (AID 2282983; active = hit-call score of the fitted dose curve at least 0.9, where 1 is the maximum); conditions: HepG2 Attagene TRANS M06 internal marker reporter
How it was run: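 Background-control reporter readout: after 24 h chemical exposure of transiently transfected HepG2 (GAL4-UAS reporter units), mRNA quantified by RT-PCR with fluorescent labeling and capillary electrophoresis. Gain-of-signal fitting against DMSO baseline.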

[5] = ATG_M_32_TRANS: Attagene TRANS-FACTORIAL HepG2 Assay for M32 Transcription Factor (Internal Marker) (AID 2282984; active = hit-call score of the fitted dose curve at least 0.9, where 1 is the maximum;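 note: transcript level of a background control reporter unit measured by RT-PCR and capillary electrophoresis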); conditions: HepG2 Attagene TRANS M32 internal marker reporter
How it was run: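 Cell-based TRANS-format assay in HepG2: exogenous chimeric GAL4 reporter units transiently expressed, compounds applied 24 h. Reporter mRNA detected by RT-PCR plus capillary electrophoresis; this readout is an internal background marker.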

[6] = target: Transcriptional activator Myb (Homo sapiens) (UniProt P10242); assay: ATG_Myb_CIS: Attagene CIS-FACTORIAL HepG2 Assay for human Myeloblastosis (Myb) Proto-Oncogene Transcription Factor (AID 2282986); conditions: HepG2 Attagene CIS-FACTORIAL Myb reporter transcription; actives raise or lower the signal
Chain of Transcriptional activator Myb (Homo sapiens) (P10242 whole entry, looked up): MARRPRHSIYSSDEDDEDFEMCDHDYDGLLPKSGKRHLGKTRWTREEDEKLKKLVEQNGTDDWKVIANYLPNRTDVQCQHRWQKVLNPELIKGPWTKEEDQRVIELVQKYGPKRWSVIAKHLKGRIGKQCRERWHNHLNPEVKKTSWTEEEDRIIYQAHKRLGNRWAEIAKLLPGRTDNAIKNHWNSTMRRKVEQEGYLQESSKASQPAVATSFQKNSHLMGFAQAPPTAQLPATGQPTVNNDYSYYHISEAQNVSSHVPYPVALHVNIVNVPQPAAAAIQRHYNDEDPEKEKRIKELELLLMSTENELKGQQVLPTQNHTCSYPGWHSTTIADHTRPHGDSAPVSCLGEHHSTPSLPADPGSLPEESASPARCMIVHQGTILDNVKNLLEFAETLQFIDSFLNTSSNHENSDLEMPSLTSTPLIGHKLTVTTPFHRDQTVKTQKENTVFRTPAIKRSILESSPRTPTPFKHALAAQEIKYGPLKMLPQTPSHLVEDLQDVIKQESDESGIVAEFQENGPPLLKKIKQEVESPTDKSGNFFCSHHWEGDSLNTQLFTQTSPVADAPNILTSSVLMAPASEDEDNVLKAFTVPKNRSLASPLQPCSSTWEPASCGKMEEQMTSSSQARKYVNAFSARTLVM
How it was run: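 In this HepG2 transient-transfection format, cis-regulated reporter mRNA is quantified 24 h post-dosing by RT-PCR with capillary electrophoresis, fitted bidirectionally to DMSO baseline.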

[7] = target: Nuclear respiratory factor 1 (Homo sapiens) (UniProt Q16656); assay: ATG_NRF1_CIS: Attagene CIS-FACTORIAL HepG2 Assay for human Nuclear Respiratory Factor 1 (NRF1) Orphan Gene (AID 2282987); conditions: HepG2 NRF1 cis-element reporter, Attagene multiplex; actives raise or lower the signal
Chain of Nuclear respiratory factor 1 (Homo sapiens) (Q16656 whole entry, looked up): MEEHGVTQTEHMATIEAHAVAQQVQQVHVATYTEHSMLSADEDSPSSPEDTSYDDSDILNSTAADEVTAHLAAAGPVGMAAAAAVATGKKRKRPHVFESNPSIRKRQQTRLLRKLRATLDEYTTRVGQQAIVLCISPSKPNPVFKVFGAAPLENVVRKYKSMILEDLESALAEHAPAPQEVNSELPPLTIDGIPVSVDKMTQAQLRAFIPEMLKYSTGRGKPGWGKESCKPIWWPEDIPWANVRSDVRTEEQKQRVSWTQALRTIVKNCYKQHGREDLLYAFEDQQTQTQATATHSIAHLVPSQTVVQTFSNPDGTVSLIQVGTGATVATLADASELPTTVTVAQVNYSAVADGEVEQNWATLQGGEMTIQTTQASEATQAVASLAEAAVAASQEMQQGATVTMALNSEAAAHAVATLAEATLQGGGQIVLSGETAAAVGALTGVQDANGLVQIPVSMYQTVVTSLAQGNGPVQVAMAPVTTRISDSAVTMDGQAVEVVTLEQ
How it was run: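 Using DMSO as baseline, gain- or loss-of-signal was fitted for reporter mRNA levels in HepG2 cells transiently transfected with cis-regulated reporter units. Samples were taken 24 h after dosing and read by RT-PCR with capillary electrophoresis.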

[8] = ATG_NFI_CIS: Attagene CIS-FACTORIAL HepG2 Assay for human Nuclear Factor I (NFI) (AID 2282989); conditions: HepG2 cis-regulatory reporter, NFI response element transcription; actives raise or lower the signal
How it was run: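 Reporter transcription driven by endogenous transcription factors in HepG2 cells; 24 h treatment. Quantitation by labelled RT-PCR fragments on capillary electrophoresis, gain- or loss-of-signal relative to DMSO.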

[9] = target: Myc proto-oncogene protein (Homo sapiens) (UniProt P01106); assay: ATG_Myc_CIS: Attagene CIS-FACTORIAL HepG2 Assay for human Myelocytomatosis (Myc) Proto-Oncogene Transcription Factor (AID 2282990); conditions: HepG2, Attagene cis-reporter transcription factor activity; actives raise or lower the signal
Chain of Myc proto-oncogene protein (Homo sapiens) (P01106 whole entry, looked up): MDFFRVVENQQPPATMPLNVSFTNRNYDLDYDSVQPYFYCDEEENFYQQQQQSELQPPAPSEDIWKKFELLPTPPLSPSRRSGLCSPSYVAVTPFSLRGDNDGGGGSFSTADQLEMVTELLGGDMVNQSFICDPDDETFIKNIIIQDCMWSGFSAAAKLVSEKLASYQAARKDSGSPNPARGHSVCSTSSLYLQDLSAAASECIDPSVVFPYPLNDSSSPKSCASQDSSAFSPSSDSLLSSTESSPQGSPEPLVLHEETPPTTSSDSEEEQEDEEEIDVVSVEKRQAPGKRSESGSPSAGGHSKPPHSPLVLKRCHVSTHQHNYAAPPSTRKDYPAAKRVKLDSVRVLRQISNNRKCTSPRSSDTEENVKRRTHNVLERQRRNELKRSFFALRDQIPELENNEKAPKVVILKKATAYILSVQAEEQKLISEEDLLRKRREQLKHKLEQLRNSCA
How it was run: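 HepG2, transient MRTU transfection (cis promoters, endogenous TFs); 24 h dosing; TriZol RNA → oligo(dT) RT → PCR → 6-FAM primer extension → HpaI cut → CE. Bidirectional fit vs DMSO.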

[10] = ATG_NF_kB_CIS: Attagene CIS-FACTORIAL HepG2 Assay for human Nuclear Factor Kappa B (NF-kB) (AID 2282991); conditions: HepG2 Attagene cis-factorial NF-kB reporter mRNA; actives raise or lower the signal
How it was run: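 Endpoint from a 52-component multiplexed HepG2 reporter panel: cis-regulated transcription units transiently transfected, 24 h dosing, reporter mRNA quantified by RT-PCR and capillary electrophoresis, scored as increase or decrease against DMSO.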

[11] = ATG_NRF2_ARE_CIS: Attagene CIS-FACTORIAL HepG2 Assay for human Nuclear Factor Erythroid 2 Related Factor 2 (NFR2) response to Antioxidant Response Elements (ARE) (AID 2282992); conditions: HepG2 Attagene ARE/NRF2 reporter, transcription factor activity; actives raise or lower the signal
How it was run: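 Endogenous transcription factor activity read out as reporter transcript levels (RT-PCR plus capillary electrophoresis, fluorescence) in transiently transfected HepG2 cells. Measured at 24 h after dosing; gain or loss of signal fitted versus DMSO.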

[12] = ATG_Oct_MLP_CIS: Attagene CIS-FACTORIAL HepG2 Assay for human Octamer-Binding Transcription Factor (Oct) (AID 2282993); conditions: HepG2 Attagene cis-factorial Oct reporter, mRNA; actives raise or lower the signal
How it was run: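 Transfected HepG2 cells, 24 h treatment. Reporter mRNA quantified by RT-PCR–capillary electrophoresis; bidirectional fitting against DMSO.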

[13] = target: Cellular tumor antigen p53 (Homo sapiens) (UniProt P04637); assay: ATG_p53_CIS: Attagene CIS-FACTORIAL HepG2 Assay for human p53 Transcription Factor (AID 2282994); conditions: HepG2 p53 cis-element reporter, Attagene mRNA; actives raise or lower the signal
Chain of Cellular tumor antigen p53 (Homo sapiens) (P04637 whole entry, looked up): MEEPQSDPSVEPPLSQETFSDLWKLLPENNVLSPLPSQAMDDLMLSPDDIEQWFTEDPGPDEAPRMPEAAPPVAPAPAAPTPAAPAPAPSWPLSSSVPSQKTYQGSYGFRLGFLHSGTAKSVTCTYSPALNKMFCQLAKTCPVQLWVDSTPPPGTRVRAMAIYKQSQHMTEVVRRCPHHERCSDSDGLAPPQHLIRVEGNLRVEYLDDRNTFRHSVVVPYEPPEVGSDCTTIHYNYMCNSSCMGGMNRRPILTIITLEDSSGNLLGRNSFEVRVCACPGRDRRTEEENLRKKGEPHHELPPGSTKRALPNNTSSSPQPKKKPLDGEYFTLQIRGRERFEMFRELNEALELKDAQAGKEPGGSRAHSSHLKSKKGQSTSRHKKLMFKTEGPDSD
How it was run: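 Endogenous p53 activity read in transiently transfected HepG2 from a cis-element-driven reporter transcript after 24 h exposure. RNA reverse-transcribed, PCR-amplified, fluorescently labelled and sized by capillary electrophoresis; gain or loss fitted against DMSO baseline.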

[14] = BSK_3C_TissueFactor: BioMAP Diversity Plus: 3C Assay for Tissue Factor Biomarker Activity (AID 2282997); conditions: BioMAP 3C HUVEC, tissue factor biomarker readout; actives raise or lower the signal
How it was run: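 Tissue factor on primary human umbilical vein endothelium was read by ELISA 24 h after dosing, gain or loss relative to DMSO. Cytotoxicity ran alongside via SRB (0.1%, TCA-fixed, 560 nm).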

[15] = BSK_3C_uPAR: BioMAP Diversity Plus: 3C Assay for Urokinase-type plasminogen activator receptor (uPAR) Biomarker Activity (AID 2282998); conditions: BioMAP 3C HUVEC, uPAR biomarker ELISA; actives raise or lower the signal
How it was run: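 Readout: ELISA for surface uPAR. System: human umbilical vein endothelial primary cells, 24 h after chemical exposure. Analysis: bidirectional fit, DMSO baseline.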

[16] = BSK_3C_VCAM1: BioMAP Diversity Plus: 3C Assay for Vascular cell adhesion molecule 1 (VCAM1) Biomarker Activity (AID 2282999); conditions: BioMAP 3C HUVEC, VCAM1 ELISA, cytokine-stimulated; actives raise or lower the signal
How it was run: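 Activity fitted in both directions relative to DMSO, with ELISA measurement of the surface marker on primary HUVEC (3C) at 24 h post-treatment; parallel SRB staining (0.1% SRB, TCA-fixed, 560 nm) flagged overt cytotoxicity.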

[17] = BSK_4H_Eotaxin3: BioMAP Diversity Plus: 4H Assay for Eotaxin 3 Biomarker Activity (AID 2283000); conditions: primary human endothelial cells (HUVEC); actives raise or lower the signal
How it was run: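 Human umbilical vein endothelial cells (BSK_4H system) dosed with test chemical; Eotaxin-3 (CCL26) measured by ELISA 24 h after dosing. Bidirectional curve fitting relative to DMSO negative control as baseline.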

[18] = target: Oxysterols receptor LXR-alpha (Homo sapiens) (UniProt Q13133); assay: ATG_LXRa_TRANS: Attagene TRANS-FACTORIAL HepG2 Assay for human Liver X Receptor alpha (LXRa) (AID 2282980; active = hit-call score of the fitted dose curve at least 0.9, where 1 is the maximum); conditions: HepG2 Attagene TRANS reporter, LXRa transactivation
Chain of Oxysterols receptor LXR-alpha (Homo sapiens) (Q13133 whole entry, looked up, the tested form may be a part): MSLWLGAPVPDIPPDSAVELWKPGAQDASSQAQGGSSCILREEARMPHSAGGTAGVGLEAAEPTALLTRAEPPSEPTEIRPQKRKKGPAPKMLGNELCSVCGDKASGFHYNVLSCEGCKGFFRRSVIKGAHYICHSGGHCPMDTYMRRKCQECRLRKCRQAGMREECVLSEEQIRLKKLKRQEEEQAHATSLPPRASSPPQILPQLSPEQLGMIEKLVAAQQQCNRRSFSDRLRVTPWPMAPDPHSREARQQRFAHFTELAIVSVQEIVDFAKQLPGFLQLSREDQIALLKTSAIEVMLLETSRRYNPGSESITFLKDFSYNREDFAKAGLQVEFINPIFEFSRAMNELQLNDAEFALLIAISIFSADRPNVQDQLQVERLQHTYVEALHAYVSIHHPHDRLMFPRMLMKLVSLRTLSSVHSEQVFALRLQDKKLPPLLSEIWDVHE
How it was run: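 Chemical-induced reporter mRNA measured by RT-PCR with fluorescent labelling and capillary electrophoresis after 24 h dosing of transiently transfected HepG2 cells expressing exogenous NR-Gal4 chimeras; increases scored against DMSO baseline.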

[19] = target: human Peroxisome Proliferator-activated Receptor alpha (PPARa), PPARA (gene 5465) (UniProt Q07869); assay: ATG_PPARa_TRANS: Attagene TRANS-FACTORIAL HepG2 Assay for human Peroxisome Proliferator-activated Receptor alpha (PPARa) (AID 2283001; active = hit-call score of the fitted dose curve at least 0.9, where 1 is the maximum)
Chain of human Peroxisome Proliferator-activated Receptor alpha (PPARa), PPARA (gene 5465) (Q07869 whole entry, looked up, the tested form may be a part): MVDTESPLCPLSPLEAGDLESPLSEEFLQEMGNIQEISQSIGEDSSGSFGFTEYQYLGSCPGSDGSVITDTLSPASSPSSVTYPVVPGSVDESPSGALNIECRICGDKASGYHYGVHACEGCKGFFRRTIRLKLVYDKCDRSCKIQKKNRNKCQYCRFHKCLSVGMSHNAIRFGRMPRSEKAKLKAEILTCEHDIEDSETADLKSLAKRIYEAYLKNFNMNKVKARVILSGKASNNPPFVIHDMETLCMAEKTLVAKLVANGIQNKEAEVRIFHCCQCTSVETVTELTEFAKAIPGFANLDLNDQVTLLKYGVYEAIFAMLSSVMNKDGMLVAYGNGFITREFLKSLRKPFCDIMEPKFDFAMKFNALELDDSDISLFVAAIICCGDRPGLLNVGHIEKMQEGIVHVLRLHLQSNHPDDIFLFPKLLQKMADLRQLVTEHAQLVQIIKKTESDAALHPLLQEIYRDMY
How it was run: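 Transfected HepG2 cells treated with test chemical for 24 h. RNA isolated, reverse-transcribed with oligo(dT), PCR-amplified, FAM-labelled and HpaI-digested. Fragments sized by capillary electrophoresis; gain-of-signal fit relative to DMSO.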

[20] = target: Nuclear receptor subfamily 4 group A member 2 (Homo sapiens) (UniProt P43354); assay: ATG_NURR1_TRANS: Attagene TRANS-FACTORIAL HepG2 Assay for human Nuclear Receptor Related Protein 1 (NURR1) (AID 2282985; active = hit-call score of the fitted dose curve at least 0.9, where 1 is the maximum); conditions: HepG2 Attagene TRANS reporter, mRNA readout
How it was run: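 Measures transcriptional activation by an exogenous NR-Gal4 chimera in transfected HepG2 liver cells. After 24 h, reporter RNA is reverse-transcribed, amplified and resolved by capillary electrophoresis; DMSO defines baseline.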

Measured: AC50

CC(C)(c1cc(Br)c(O)c(Br)c1)c1cc(Br)c(O)c(Br)c1
active: [7] 53.3 µM | [8] 57.6 µM and 54.7 µM | [9] 38.2 µM | [11] 55.9 µM and 57.6 µM | [12] 47 µM and 40.3 µM | [13] 22.9 µM | [14] 31.1 µM | [15] 31.6 µM | [16] 32.1 µM | [17] 30.1 µM
inactive: [1] | [2] | [3] | [4] | [5] | [6] | [7] | [9] | [10] | [13]

O=CCCCC=O
active: [10] 73.1 µM | [11] 169 µM | [14] 30.3 µM | [15] 33.3 µM | [16] 31.6 µM | [17] 31.4 µM
inactive: [1] | [2] | [18] | [3] | [4] | [5] | [6] | [7] | [8] | [9] | [10] | [11] | [12] | [13] | [19]

CCCCOC(=O)CC(CC(=O)OCCCC)(OC(C)=O)C(=O)OCCCC
not listed: [3] | [18]
inactive: all other assays above

COc1ccc2cc(S(=O)(=O)N[C@H](CC(=O)N[C@H](Cc3ccc(CN4[C@H](C)CCC[C@@H]4C)cc3)C(=O)N(C)C(C)C)c3ccc4c(c3)OCO4)ccc2c1
active: [11] 11 µM | [12] 11 µM | [13] 11 µM | [14] 5.1 µM | [15] 19.1 µM | [16] 16.4 µM | [17] 11.3 µM
not listed: [4] | [5] | [20]
inactive: all other assays above

CN1C(=O)N(c2ccccc2Br)Cc2cnc(Nc3ccc4c(c3)OCC(CO)O4)nc21 (centres undefined)
active: [9] 2.93 µM | [12] 9.54 µM | [13] 0.0368 µM | [14] 9.9 µM | [15] 10.7 µM | [16] 33.6 µM | [17] 9.49 µM
not listed: [3] | [4] | [18] | [19] | [20]
inactive: all other assays above

Cc1cc(F)ccc1-c1cc(N2CC[C@@H](O)[C@H]2CO)ncc1N(C)C(=O)C(C)(C)c1cc(C(F)(F)F)cc(C(F)(F)F)c1
active: [14] 12.4 µM | [15] 9.24 µM | [16] 11.8 µM | [17] 12.5 µM
not listed: [4] | [5] | [18] | [19] | [20]
inactive: all other assays above

COc1cc(C(=O)NC2CCN(C)CC2)ccc1Nc1ncc2c(n1)N(C1CCCC1)CC(F)(F)C(=O)N2C
active: [8] 709 nM | [12] 1.07 µM | [13] 1.94 µM | [14] 5.9 µM | [15] 22.7 µM | [16] 19.1 µM | [17] 14.6 µM
not listed: [5] | [20]
inactive: all other assays above
